Compound activity as filed in PubChem BioAssay.
Only some compounds are listed: those with a hit (about 3.5% of all), similar ones and a draw of the others.
GPR151 ag – activators of human GPR151; Q8TDV0; PathHunter beta-arrestin GPR151 cells, luminescence; activation, % at 11.2 µM; hit rate 1% among 650,000; AID 1508602; in the data active = activation above about 4.9%
MITF primary – inhibitors of human MITF; O75030; AlphaScreen MITF homodimerization, bead proximity signal; inhibition, % at 2.6 µM; hit rate 0.91% among 650,000; AID 1259374; in the data active = inhibition above about 50%
TEAD-YAP inh – TEAD-YAP interaction inhibition | hit rate 1.4% among 640,000 | inhibition, % at 9.12 µM | HEK-TIYL cells, TEAD-Gal4/YAP UAS-luciferase luminescence; in the data active = inhibition above about 32%
FBW7 activator – human FBW7 E3 ligase activation, primary screen | Q969H0 | AlphaScreen FBW7–phospho-cyclin E peptide binding, activator screen | normalized activity (activation), % at 26.1 µM | hit rate 0.13% among 650,000 | AID 1259310; in the data active = normalized activity above about 1.9%;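 also: purified mutant Fbw7 with reduced substrate affinity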
GPR151 confirm – confirmation of human GPR151 activators; shares compounds with GPR151 ag; GPR151 PathHunter beta-arrestin cells, luminescence, 90 min; % of EA-reagent control over plate median; 6,700 tested, under 10 active; activation, % at 11.2 µM;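 active = mean percent activation across replicates above the confirmation screen cutoff of 4.91%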
GPR119 counter – counter-screen for GPR151 activators: effect on human GPR119. shares compounds with GPR151 ag. GPR119 PathHunter beta-arrestin cells, luminescence, 90 min; 0 = compound-well median, 100 = enzyme-acceptor control. AID 1508611. hit rate 0.3% among 6,700. activation, % at 11.2 µM;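 active = mean percent activation in the counterscreen above 29.09%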;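 also: counterscreen on off-target GPR119 to flag nonselective hits from the GPR151 activator screen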
Target sequence (Q8TDV5 whole entry, looked up): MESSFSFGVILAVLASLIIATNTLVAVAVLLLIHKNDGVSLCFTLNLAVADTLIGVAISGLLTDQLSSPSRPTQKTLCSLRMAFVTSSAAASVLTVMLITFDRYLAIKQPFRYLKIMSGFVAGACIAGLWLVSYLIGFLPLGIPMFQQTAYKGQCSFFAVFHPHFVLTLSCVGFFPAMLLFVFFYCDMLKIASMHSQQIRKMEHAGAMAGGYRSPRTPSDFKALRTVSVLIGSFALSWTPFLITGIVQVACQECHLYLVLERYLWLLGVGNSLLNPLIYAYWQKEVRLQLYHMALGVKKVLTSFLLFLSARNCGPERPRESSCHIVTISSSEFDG
Each line names hits and unclear results; the compound was inactive in the other large screens (follow-up assays come after a bar, where shown).

CCN(CC)C(=O)CC1(CC(=O)O)CCCC1	none
CCOCCCNC1CCN(c2ccc(NC(=O)c3cccc(Cl)c3)cc2)CC1	GPR151 ag 17 | GPR151 confirm inactive | GPR119 counter inactive
COc1cc(OC)c(S(=O)(=O)N2CCCc3ccccc32)cc1NC(C)=O	GPR151 ag 6.1 | GPR151 confirm inactive | GPR119 counter inactive
Cc1nc2sccn2c1CN1CCCC(CO)(Cc2cccc(Cl)c2)C1 (stereo not given)	GPR151 ag 5.0, TEAD-YAP inh 42 | GPR151 confirm inactive | GPR119 counter inactive
CCCCCOc1ccc(NC(=O)CSCC(=O)Nc2ccccc2)cc1	none
COc1cc(NC(=O)c2ccnc(N3CCN(Cc4ccc5c(c4)OCO5)CC3)c2)cc(OC)c1OC	none
CCN1CCN(C2=NS(=O)(=O)C(c3ccc(C)cc3)=C2C)CC1	GPR151 ag 11.7 | GPR151 confirm inactive | GPR119 counter inactive
Cc1ccc(S(=O)(=O)N(CC(N)=O)c2cccc([N+](=O)[O-])c2)cc1	GPR151 ag 8.4 | GPR151 confirm inactive | GPR119 counter inactive
COc1ccccc1NC(=O)CN(c1ccccc1OC)S(C)(=O)=O	none
COc1cccc2sc(=NC(=O)c3ccc(S(=O)(=O)N4CCCc5ccccc54)cc3)n(C)c12	none
CC1=CC(C)C(COC(=O)CN2CCOCC2)C(C)C1 (stereo not given)	none
COC(=O)c1ccc(COC(=O)CNC(=O)c2ccccc2)cc1	none
COc1ccc(-n2nc(C(=O)NCC(=O)NCCCN3CCC(C)CC3)c3ccccc3c2=O)cc1OC	none
COc1ccc(-c2nccnc2N2CCN(C)CC2)cc1	none
O=C(CSc1nnc(-c2cccnc2)o1)c1ccccc1	GPR151 ag 5.9 | GPR151 confirm inactive | GPR119 counter inactive
CC1=C(OC(=O)c2ccc(Br)cc2)C(C)(C)C(c2ccc(Cl)cc2)OC1=O (stereo not given)	none
CSc1cccc(NC(=O)CN(c2ccc(F)c(Cl)c2)S(C)(=O)=O)c1	GPR151 ag 8.5 | GPR151 confirm inactive | GPR119 counter inactive
O=C1CN(S(=O)(=O)c2ccc3ccccc3c2)c2ccccc2N1	none
C#CCN(Cc1ccco1)C(=O)CC1(c2ccccc2F)CC(=O)N(CCOC)C1=O (stereo not given)	GPR151 ag 6.7 | GPR151 confirm inactive | GPR119 counter inactive
Cc1nnsc1C(=O)N(C)c1ccccc1	GPR151 ag 8.2 | GPR151 confirm inactive | GPR119 counter inactive
O=C(/C=C/c1ccc(Br)cc1)N1CCOCC1	none
CCOC(=O)c1c(NC(=O)CN2CCOCC2)sc(C(C)=O)c1C	GPR151 ag 8.4 | GPR151 confirm inactive | GPR119 counter inactive
COc1ccc(S(=O)(=O)N2CCN=C2SCc2ccc(F)cc2)cc1	none
N#Cc1c(SCC(=O)O)nc(N2CCCCC2)c2c1CCCC2	none
Cc1ccc(N2CC(C(=O)Nc3ccccc3C(=O)NCCc3ccccc3)CC2=O)cc1 (stereo not given)	GPR151 ag 5.3 | GPR151 confirm inactive | GPR119 counter inactive
CCOCCCNC(=O)c1cnn2c(C)c(Cc3ccccc3Br)c(C)nc12	GPR151 ag 6.0 | GPR151 confirm inactive | GPR119 counter inactive
CC(=O)c1ccc(NC(=O)C(C)n2c(C)c3cnn(-c4ccccc4)c(=O)c3c2C)cc1 (stereo not given)	none
Cc1nc(CN(C)c2nc3nonc3nc2NCc2ccccc2)cs1	none
CS(=O)(=O)N1CCN(c2ccccc2NC(=O)c2ccc([N+](=O)[O-])o2)CC1	none
O=C(COC(=O)c1ccc(OC(F)F)cc1)Nc1cccnc1Cl	GPR151 ag 12 | GPR151 confirm inactive | GPR119 counter inactive
CCOC(=O)c1c(NC(=O)CSc2nnc(CNC(=O)c3cccc(C)c3)n2Cc2ccccc2)sc2c1CCCC2	none
Cc1ccc(SC2CC(=O)N(c3ccc(F)cc3F)C2=O)cc1 (stereo not given)	GPR151 ag 9.8 | GPR151 confirm inactive | GPR119 counter inactive
COc1ccc(CNC2C3CC4CC(C3)CC2C4)c(OC)c1 (stereo not given)	GPR151 ag 5.6 | GPR151 confirm inactive | GPR119 counter inactive
Cc1ccc(CNc2nc(C)c(-c3ccn(CC4CC4)n3)s2)o1	none
COc1ccc(/C=C2/SC(=Nc3ccc(O)cc3)NC2=O)cc1	GPR151 ag 5.0 | GPR151 confirm inactive | GPR119 counter inactive
CC[C@@H](C(=O)[C@@H](C)[C@@H](O)[C@H](C)CCc1ccc(C)c(O)c1C(=O)O)[C@H]1O[C@](CC)([C@H]2CC[C@](O)(CC)[C@H](C)O2)C[C@@H]1C	GPR151 ag 21 | GPR151 confirm inactive | GPR119 counter inactive
NC(=O)COC(=O)CCN1c2ccccc2Sc2ccccc21	GPR151 ag 9.8 | GPR151 confirm inactive | GPR119 counter inactive
CCC(C(=O)c1ccccc1)n1c(Br)nc2c1c(=O)[nH]c(=O)n2C (stereo not given)	none
CCN(/N=C\c1ccccc1O)C(=S)NC	none
CC(C)C[C@@H](NC(=O)OCC1c2ccccc2-c2ccccc21)C(=O)O	GPR151 ag 7.8 (no result: TEAD-YAP inh) | GPR151 confirm inactive | GPR119 counter inactive
O=C(c1cccc([N+](=O)[O-])c1)N(Cc1ccccc1)Cc1ccccc1	none
O=C(COc1ccccc1)Nc1nnc(-c2ccccc2)o1	GPR151 ag 6.0 | GPR151 confirm inactive | GPR119 counter inactive
CN1C(=O)/C(=C/c2ccccc2OS(C)(=O)=O)SC1=S	GPR151 ag 5.7 | GPR151 confirm inactive | GPR119 counter inactive
CC(Sc1nc(-c2ccco2)nc2c1c(=O)n(C)c(=O)n2C)C(=O)O (stereo not given)	GPR151 ag 9.6 | GPR151 confirm inactive | GPR119 counter inactive
Nc1ccccc1S(=O)(=O)NCC(=O)O	none
COC(=O)c1cnc(N2CCN(Cc3ccc4c(c3)OCO4)CC2)c2ccccc12	none
CCOC(=O)C1=C(C)N(C)C(=O)NC1c1ccccc1I (stereo not given)	none
CS(=O)(=O)N(CC(=O)Nc1ccc(F)c(Cl)c1)c1ccccc1F	none
Cc1ccc2c(c1)CC(c1nc3ccc(-c4cn[nH]c4)cc3c(=O)[nH]1)CO2 (stereo not given)	none
O=C(Nc1ccccc1)OCC1CCCO1 (stereo not given)	GPR151 ag 10.6 | GPR151 confirm inactive | GPR119 counter inactive
Cc1cc(NC(=O)c2cc(-c3ccccc3O)no2)nn1CC(=O)N1CCOCC1	GPR151 ag 5.6 | GPR151 confirm inactive | GPR119 counter inactive
Cc1ccc2nc(-c3ccccn3)cc(C(=O)Nc3ccc([N+](=O)[O-])cn3)c2c1	GPR151 ag 14.7 | GPR151 confirm inactive | GPR119 counter inactive
O=C(NCC1CCCN(CCCn2cccn2)C1)c1cccc(C(F)(F)F)c1 (stereo not given)	none
CN1CCN(Cc2ccc(-c3ccccc3Cl)o2)CC1CCO (stereo not given)	GPR151 ag 14 | GPR151 confirm inactive | GPR119 counter inactive
COCCCN1C(=O)C(=O)/C(=C(\O)c2ccccc2)C1c1ccc(C(C)C)cc1 (stereo not given)	GPR151 ag 5.3 | GPR151 confirm inactive | GPR119 counter inactive
Cc1cccc(NC(=O)CN(c2ccc(Br)c(C)c2)S(C)(=O)=O)c1	GPR151 ag 10 | GPR151 confirm inactive | GPR119 counter inactive
